Measured values from PubChem BioAssay AID720518 (National Center for Advancing Translational Sciences (NCATS), 2013).
Records with an inconclusive call do not appear. A call without a number means that no potency is given here. Active and inactive are the calls of the source. The call rests on the fitted dose curve.

Experiment: qHTS for Inhibitors of Cell Surface uPA Generation: Wild-type Protective Antigen (WT-PrAg) Counterscreen for Cherry-picked Compounds
Conditions: cells, WT protective antigen toxicity counterscreen; series mostly up to 115 µM
With `CCn1c(SC(C)C(=O)NC2CCCC2)nc2cc(S(N)(=O)=O)ccc21` (configuration not stated) the Potency was “inactive”. With `CCCCN(CC)CCNC(=O)c1cc2cc3ccc(Cl)cc3nc2o1` the Potency was “inactive”. In the case of `COc1ccc(Cc2nnc(NC(=O)Nc3ccc(F)cc3)s2)cc1`, the Potency is reported as “inactive”. In the case of `O=C(NC1CCCCC1)C(c1ccco1)N(C(=O)c1csnn1)c1cccc(Cl)c1` (configuration not stated), the Potency is reported as “inactive”. With `Fc1cccc(Cl)c1CSc1ccc(-c2cccnc2)nn1` the Potency was “inactive”. In the case of `O=C(NCCS(=O)(=O)N1CCC2(CC1)OCCO2)c1ccc(F)cc1`, the Potency is reported as “inactive”. With `COc1ccc(NS(=O)(=O)c2c(C)n(C)c(=O)n(C)c2=O)cc1OC` the Potency was “inactive”. In the case of `O=C(C1CCCCN1S(=O)(=O)c1ccc(F)cc1)N1CCN(c2ccccc2F)CC1` (configuration not stated), the Potency is reported as “inactive”. For `N/C(=N/OC(=O)c1ccccc1F)c1nonc1N`, the Potency was “inactive”. With `COc1cc(CCC(=O)OCC(=O)NCc2ccccc2)cc(OC)c1OC` the Potency was “inactive”. In the case of `CC1CCCN(C(=O)c2ccc(-c3ccccc3Cl)o2)C1` (configuration not stated), the Potency is reported as “inactive”. With `CCOC(=O)N1CCc2c(sc3nc4n(c(=O)c23)N=C(C)CS4)C1` the Potency was “inactive”. In the case of `Cc1nc(SCC(=O)NCCN2C(=O)CSC2=O)nc(C)c1C`, the Potency is reported as “inactive”. In the case of `CCOc1ccc(-c2n[nH]c(=S)n2Cc2ccccc2)cc1`, the Potency is reported as “inactive”. With `C=C(C(=O)O)C1CCC2(C)CCCC(C)(O)C2C1` (configuration not stated) the Potency was “inactive”. With `Cc1ccc(Nc2nc(Cl)c(C=O)s2)cc1` the Potency was “inactive”. In the case of `O=C(NC[C@H]1CCCO1)c1cccc2c1C(=O)c1ccc(-c3ccc(F)cc3OCc3ccccc3)cc1S2(=O)=O`, the Potency is reported as “inactive”. For `CCc1c(C)sc(NC(=S)N2CC(C)OC(C)C2)c1C(=O)OC` (configuration not stated), the Potency was “inactive”. With `CCN(CC)CCCn1c2c(c(SCC(=O)Nc3cccc4ccccc34)nc1=O)CCC2` the Potency was “inactive”. For `O=c1[nH]c(=O)n(-c2ccc(Cl)cc2)c(O)c1C=Nc1ccc(S(=O)(=O)Nc2nccs2)cc1`, the Potency was “inactive”. In the case of `O=C(NCCc1ccccc1)C1CCC(=O)N(Cc2cccc(C(F)(F)F)c2)C1` (configuration not stated), the Potency is reported as “inactive”. In the case of `O=C(CCCOc1ccc(Cl)cc1Cl)NCc1ccncc1`, the Potency is reported as “inactive”.
